# Results from PubChem BioAssay (NCATS).
# Inconclusive results are not listed. Active and inactive are the calls of the source. Unless noted, calls come from the whole dose curve; as a rule, active = well fitted curve in the direction sought with a large enough effect; inconclusive = small, poorly fitted or top-dose-only effect, or another doubt; inactive = no such curve, though single readings can be large; an effect the other way counts as inactive or inconclusive.
# What was measured:
# [1] = target: Peroxisome proliferator-activated receptor delta (Homo sapiens) (UniProt Q03181); assay: qHTS assay for small molecule agonists of peroxisome proliferator-activated receptor delta signaling (AID 588534; calls by dose curve;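 note: 0% = DMSO basal wells and 100% = positive control agonist at 10 µM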)
# Peroxisome proliferator-activated receptor delta (Homo sapiens), sequence (Q03181 whole entry, looked up): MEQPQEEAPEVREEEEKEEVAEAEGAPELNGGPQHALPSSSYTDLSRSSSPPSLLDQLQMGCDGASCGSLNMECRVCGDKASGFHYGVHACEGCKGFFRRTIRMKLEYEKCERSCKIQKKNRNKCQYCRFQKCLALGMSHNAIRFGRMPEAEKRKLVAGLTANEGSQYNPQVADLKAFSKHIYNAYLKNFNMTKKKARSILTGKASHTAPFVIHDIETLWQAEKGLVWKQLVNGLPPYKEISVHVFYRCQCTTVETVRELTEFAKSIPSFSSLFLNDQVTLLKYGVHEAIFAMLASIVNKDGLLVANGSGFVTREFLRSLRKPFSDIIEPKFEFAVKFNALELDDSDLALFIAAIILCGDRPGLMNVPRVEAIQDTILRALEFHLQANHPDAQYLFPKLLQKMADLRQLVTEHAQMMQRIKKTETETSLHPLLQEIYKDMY
# How it was run: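 Cell-based beta-lactamase reporter assay run in agonist mode: cells seeded and incubated 5 hrs at 37 C, compounds added and incubated 18 hrs at 37 C. CCF4 dye fluorescence read after 2 hrs at RT; EC50 and efficacy from Hill fits.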
# [2] = qHTS assay for small molecule antagonists of peroxisome proliferator-activated receptor delta signaling (AID 588535); details: HEK293T PPARd-UAS-bla, beta-lactamase FRET ratio, 18 h; 460 nm channel;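 note: cells co-treated with a PPAR-delta agonist as stimulator during compound exposure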
# How it was run: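 GeneBLAzer PPAR-delta-UAS-bla HEK293T cells in medium with 2% charcoal/dextran FBS were preincubated 5 hrs at 37 C, then given compounds, incubated 18 hrs at 37 C, and read by CCF4 beta-lactamase fluorescence; IC50 from Hill fits.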
# [3] = target: Vitamin D3 receptor (Homo sapiens) (UniProt P11473); assay: qHTS assay for small molecule antagonists of vitamin D receptor signaling (AID 588541; calls by dose curve;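 note: receptor activated by calcitriol during compound treatment; series mostly up to about 77 µM; % is set by controls: 0 for no effect and ±100 for the full control effect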)
# Vitamin D3 receptor (Homo sapiens), sequence (P11473 whole entry, looked up): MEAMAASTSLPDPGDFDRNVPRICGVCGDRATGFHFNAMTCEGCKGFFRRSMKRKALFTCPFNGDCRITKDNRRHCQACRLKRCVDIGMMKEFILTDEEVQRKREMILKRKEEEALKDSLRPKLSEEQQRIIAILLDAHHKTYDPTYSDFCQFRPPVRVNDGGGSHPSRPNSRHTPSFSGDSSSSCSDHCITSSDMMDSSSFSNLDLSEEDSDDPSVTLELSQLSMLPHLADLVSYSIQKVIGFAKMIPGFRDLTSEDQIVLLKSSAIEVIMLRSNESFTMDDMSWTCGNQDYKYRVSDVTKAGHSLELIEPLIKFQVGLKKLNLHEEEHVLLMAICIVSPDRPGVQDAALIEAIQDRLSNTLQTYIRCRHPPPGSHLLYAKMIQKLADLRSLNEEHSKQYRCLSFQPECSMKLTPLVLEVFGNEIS
# How it was run: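 VDR-UAS-bla HEK293T cells (2000/well, 2% charcoal-stripped FBS) were treated with titrated compounds plus 1-alpha,25-dihydroxyvitamin D3 (50 nM or 3 nM final) for 16 h at 37 C. CCF4 beta-lactamase fluorescence was read; Hill fits gave IC50.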
# [4] = target: Vitamin D3 receptor (Homo sapiens) (UniProt P11473); assay: qHTS assay for small molecule agonists of vitamin D receptor signaling (AID 588543; calls by dose curve;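 note: 0% = DMSO basal and 100% = reference agonist control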)
# How it was run: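 GeneBLAzer VDR-UAS-bla HEK293T cells in 2% charcoal-stripped FBS medium were dosed with compound titrations for 16 h at 37 °C; CCF4 β-lactamase readout (405 nm ex, 460/530 nm em). EC50 and efficacy from Hill fits, normalized to 50 nM calcitriol (100%) and DMSO (0%).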
# [5] = qHTS assay for small molecule agonists of retinoid X receptor alpha signaling (AID 588544; calls by dose curve; note: potency is the fitted concentration of half-maximal effect;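 for activation: 0% = DMSO basal wells and 100% = reference agonist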); details: HEK293T RXRa-UAS-bla, beta-lactamase reporter, 18 h; 530 nm emission
# [6] = target: Retinoic acid receptor RXR-alpha (Homo sapiens) (UniProt P19793); assay: as above
# Retinoic acid receptor RXR-alpha (Homo sapiens), sequence (P19793 whole entry, looked up): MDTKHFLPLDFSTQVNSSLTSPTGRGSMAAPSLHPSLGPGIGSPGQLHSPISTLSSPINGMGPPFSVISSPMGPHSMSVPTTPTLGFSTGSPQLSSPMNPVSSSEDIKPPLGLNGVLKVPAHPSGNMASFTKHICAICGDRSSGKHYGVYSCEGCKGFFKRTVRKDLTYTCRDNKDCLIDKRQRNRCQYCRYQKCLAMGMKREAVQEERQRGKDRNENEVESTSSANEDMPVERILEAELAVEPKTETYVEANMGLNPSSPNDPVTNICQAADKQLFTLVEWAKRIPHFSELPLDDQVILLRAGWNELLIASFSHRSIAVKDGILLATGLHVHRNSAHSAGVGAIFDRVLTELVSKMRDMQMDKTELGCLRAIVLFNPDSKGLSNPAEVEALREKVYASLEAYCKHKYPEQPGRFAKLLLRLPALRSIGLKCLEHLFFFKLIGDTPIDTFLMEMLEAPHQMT
# [7] = qHTS assay for small molecule antagonists of retinoid X receptor alpha signaling (AID 588546; active = well fitted inhibition curve with a large enough effect in the signal ratio, with a control signal flat, not every such curve was filed as active; the % refers to the signal ratio;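 note: cells stimulated with 9-cis-retinoic acid as agonist; % is set by controls: 0 for no effect and ±100 for the full control effect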); details: HEK293T RXRa-UAS-bla, beta-lactamase ratio, antagonist mode; measured here: W530 green channel, cytotoxicity proxy
# How it was run: (§1)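 Beta-lactamase reporter inhibition, read as CCF4 fluorescence ratio (ex 405, em 460/530 nm) after 2 h at RT. HEK293T UAS-bla cells, 2500/well, were stimulated with 9-cis-RA at 500 or 100 nM final alongside test compound for 18 h at 37 C.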
# [8] = target: Retinoic acid receptor RXR-alpha (Homo sapiens) (UniProt P19793); assay: as above; details: HEK293T RXRa-UAS-bla, beta-lactamase ratio, antagonist mode
# How it was run: as §1
# [9] = qHTS assay for small molecule activators of the p53 signaling pathway (AID 651743; active = well fitted activation curve with a large enough effect in the signal ratio, not every such curve was filed as active; the % refers to the signal ratio; note: series mostly up to about 92 µM; % of control where 0% means no effect); details: HCT-116 p53RE-bla, beta-lactamase FRET ratio, 16 h; activation: stronger effect = higher value
# How it was run: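 p53RE-bla HCT-116 cells with a stably integrated beta-lactamase reporter under p53 response elements were plated, rested 5 hours at 37 C/5% CO2, then exposed to compounds in DMSO for 16 hours at 37 C. LiveBLAzer B/G FRET substrate was read after 2 hours at room temperature.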
# [10] = qHTS assay for environmental chemicals that activate the Aryl hydrocarbon Receptor (AhR) signaling pathway (AID 651777); details: 1A2-DRE human hepatoma cells, luciferase, 24 h; activation: stronger effect = higher value; note: % of control where 0% means no effect; nearly all actives have a fitted effect of over 15% in size
# How it was run: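 Measured luciferase activity, read 30 min after One-Glo addition at room temperature, from human hepatoma cells bearing a dioxin response element–CYP1A2 promoter reporter and exposed to compound for 24 hr at 37 C.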
# [11] = target: Peroxisome proliferator-activated receptor alpha (Homo sapiens) (UniProt Q07869); assay: qHTS assay for small molecule agonists of the peroxisome proliferator-activated receptor alpha (PPARalpha) signaling pathway (AID 651778); details: PathHunter PPARalpha complementation, chemiluminescence, 6 h; max response: stronger effect = higher value; note: % of control where 0% means no effect
# Peroxisome proliferator-activated receptor alpha (Homo sapiens), sequence (Q07869 whole entry, looked up): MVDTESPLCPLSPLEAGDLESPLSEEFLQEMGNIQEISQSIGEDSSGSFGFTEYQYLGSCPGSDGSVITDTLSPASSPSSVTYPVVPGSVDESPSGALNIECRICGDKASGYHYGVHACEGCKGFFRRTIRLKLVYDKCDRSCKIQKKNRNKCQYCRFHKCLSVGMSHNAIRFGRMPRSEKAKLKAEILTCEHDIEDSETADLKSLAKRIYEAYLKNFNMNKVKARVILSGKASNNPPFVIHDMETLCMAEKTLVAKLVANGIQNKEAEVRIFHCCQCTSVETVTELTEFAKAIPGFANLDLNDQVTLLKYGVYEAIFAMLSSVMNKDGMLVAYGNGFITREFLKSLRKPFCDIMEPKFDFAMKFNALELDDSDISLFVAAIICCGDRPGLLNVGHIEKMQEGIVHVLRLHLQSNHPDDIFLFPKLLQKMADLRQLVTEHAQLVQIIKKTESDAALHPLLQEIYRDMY
# How it was run: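 Cells plated at 2,000/well and held overnight at 37 C, 5% CO2, then compound added by pin tool for 6 hr; after PathHunter detection reagent and 60 min at room temperature, chemiluminescence from enzyme complementation was read.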
# [12] = qHTS assay for small molecule agonists of the antioxidant response element (ARE) signaling pathway measured by Nrf2-dependant transcriptional activity - cell viability counter screen (AID 720653; active = well fitted curve in the direction sought with a large enough effect in the repeat runs; an effect the other way counts as inactive or inconclusive; note: % is set by controls: 0 for no effect and ±100 for the full control effect); details: ARE-bla HepG2 viability, CellTiter-Glo ATP luminescence, 16 h; max response: stronger effect = lower value
# How it was run: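 ARE-bla HepG2 cells (2,000/well) rested 5 hrs at 37C/5% CO2, then exposed to compounds in DMSO for 16 hrs. Viability was read in the same wells as intracellular ATP by luminescence, 30 min at room temperature after reagent addition.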
# [13] = qHTS assay for cell viability of HEK293 cells (AID 743288); details: ATP luminescence (CellTiter-Glo), 18 h; max response: stronger effect = lower value; note: % is set by controls: 0 for no effect and ±100 for the full control effect; nearly all actives have a fitted effect of over 50% in size
# How it was run: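 Parental HEK293 cells were seeded at 2,000 cells/well, rested at least 5 h at 37 C, then exposed to compounds in DMSO for 18 h at 37 C. Viability was read as ATP-dependent luciferase luminescence after 30 min at room temperature.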
# [14] = qHTS assay for cell viability of the p53RE-bla HCT-116 cell line (AID 743292); note: % is set by controls: 0 for no effect and ±100 for the full control effect; nearly all actives have a fitted effect of over 55% in size
# How it was run: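 Intracellular ATP of p53RE-bla HCT-116 cells measured by luciferase luminescence following 16 h compound incubation at 37 C; DMSO-only wells served as vehicle controls.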
# [15] = target: Nuclear receptor subfamily 1 group I member 2 (Rattus norvegicus) (UniProt Q9R1A7); assay: qHTS assay for small molecule activators of the rat pregnane X receptor (rPXR) signaling pathway (AID 651751; call rule not given here; note: 0% is about no effect); details: rPXR reporter cells, luciferase (One-Glo), 24 h
# Nuclear receptor subfamily 1 group I member 2 (Rattus norvegicus), sequence (Q9R1A7 whole entry, looked up): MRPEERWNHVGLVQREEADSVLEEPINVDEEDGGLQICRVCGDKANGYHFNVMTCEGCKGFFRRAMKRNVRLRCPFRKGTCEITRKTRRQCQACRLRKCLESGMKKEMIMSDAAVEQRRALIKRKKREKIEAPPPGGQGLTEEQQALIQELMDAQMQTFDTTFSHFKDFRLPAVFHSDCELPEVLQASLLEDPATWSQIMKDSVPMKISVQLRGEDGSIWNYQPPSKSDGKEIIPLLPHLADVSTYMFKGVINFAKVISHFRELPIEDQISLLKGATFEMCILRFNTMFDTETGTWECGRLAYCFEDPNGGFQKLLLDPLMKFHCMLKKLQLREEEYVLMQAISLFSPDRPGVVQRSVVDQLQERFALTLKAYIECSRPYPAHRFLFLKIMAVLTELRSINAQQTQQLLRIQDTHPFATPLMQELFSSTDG
# [16] = qHTS assay for small molecule agonists of the antioxidant response element (ARE) signaling pathway measured by Nrf2-dependant transcriptional activity (AID 720636; active = well fitted curve in the direction sought with a large enough effect in the repeat runs; an effect the other way counts as inactive or inconclusive;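 note: HepG2 cells with an ARE-driven luciferase reporter; % of control where 0% means no effect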)
# How it was run: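 In HepG2 cells engineered with an Nrf2-responsive luciferase gene, ARE induction was quantified as luminescence after 16 hr compound treatment at 37 C.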
# [17] = target: Peroxisome proliferator-activated receptor gamma (Homo sapiens) (UniProt P37231); assay: qHTS assay for small molecule antagonists of peroxisome proliferator-activated receptor gamma signaling (AID 588537; active = well fitted inhibition curve with a large enough effect in the signal ratio, with a control signal flat, not every such curve was filed as active; the % refers to the signal ratio;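 note: reporter cells co-stimulated with 50 nM rosiglitazone agonist during compound treatment; % of control where 0% means no effect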)
# Peroxisome proliferator-activated receptor gamma (Homo sapiens), sequence (P37231 whole entry, looked up): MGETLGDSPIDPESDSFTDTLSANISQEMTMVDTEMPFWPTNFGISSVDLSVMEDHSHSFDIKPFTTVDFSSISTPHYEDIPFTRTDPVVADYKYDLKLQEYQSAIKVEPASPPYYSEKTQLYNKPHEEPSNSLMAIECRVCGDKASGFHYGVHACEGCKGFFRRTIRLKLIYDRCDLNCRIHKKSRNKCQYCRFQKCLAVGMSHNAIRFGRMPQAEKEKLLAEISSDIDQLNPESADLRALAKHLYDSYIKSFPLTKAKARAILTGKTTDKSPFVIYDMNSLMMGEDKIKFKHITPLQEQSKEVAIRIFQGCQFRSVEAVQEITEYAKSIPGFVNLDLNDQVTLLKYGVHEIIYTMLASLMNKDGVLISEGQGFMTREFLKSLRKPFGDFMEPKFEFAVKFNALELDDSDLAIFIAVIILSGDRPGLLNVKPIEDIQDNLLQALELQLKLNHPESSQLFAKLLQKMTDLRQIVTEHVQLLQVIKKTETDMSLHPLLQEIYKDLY
# How it was run: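 PPAR-gamma-UAS-bla HEK293 cells (3000/well, 1% charcoal/dextran-stripped FBS) were preincubated 6-6.5 h at 37 C, given titrated compounds, then stimulated with 50 nM rosiglitazone for 16 h. Beta-lactamase activity was read with CCF4 dye; IC50 came from Hill fits.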
# [18] = target: Thyroid hormone receptor beta (Homo sapiens) (UniProt P10828); assay: qHTS assay for small molecule agonists of thyroid hormone receptor beta signaling (AID 588545; calls by dose curve;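 note: 0% = DMSO only and 100% = 10 nM T3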)
# Thyroid hormone receptor beta (Homo sapiens), sequence (P10828 whole entry, looked up): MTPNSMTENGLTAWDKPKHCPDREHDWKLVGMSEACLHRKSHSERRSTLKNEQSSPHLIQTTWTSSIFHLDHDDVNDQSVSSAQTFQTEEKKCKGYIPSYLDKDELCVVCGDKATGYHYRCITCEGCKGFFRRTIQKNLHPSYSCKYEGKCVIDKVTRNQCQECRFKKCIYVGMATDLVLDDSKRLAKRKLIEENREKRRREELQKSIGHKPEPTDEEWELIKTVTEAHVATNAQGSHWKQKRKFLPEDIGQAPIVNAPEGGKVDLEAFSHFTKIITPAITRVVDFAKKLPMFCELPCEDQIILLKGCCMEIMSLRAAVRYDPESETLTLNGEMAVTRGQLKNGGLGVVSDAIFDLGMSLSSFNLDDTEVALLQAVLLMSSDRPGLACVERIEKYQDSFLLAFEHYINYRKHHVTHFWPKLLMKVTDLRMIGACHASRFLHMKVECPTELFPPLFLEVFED
# How it was run: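 Stimulation of a TR-driven beta-lactamase reporter was quantified in GripTite HEK 293 cells. Compound series ran for 18 hrs; curves were normalized to T3 and DMSO controls and fitted to yield EC50.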
# [19] = target: Estrogen receptor (Homo sapiens) (UniProt P03372); assay: qHTS assay for small molecule antagonists of estrogen receptor alpha signaling (AID 588513; active = well fitted curve in the direction sought with a large enough effect in the signal ratio, with a control signal flat, not every such curve was filed as active; the % refers to the signal ratio; note: % is set by controls: 0 for no effect and ±100 for the full control effect)
# Estrogen receptor (Homo sapiens), sequence (P03372 whole entry, looked up): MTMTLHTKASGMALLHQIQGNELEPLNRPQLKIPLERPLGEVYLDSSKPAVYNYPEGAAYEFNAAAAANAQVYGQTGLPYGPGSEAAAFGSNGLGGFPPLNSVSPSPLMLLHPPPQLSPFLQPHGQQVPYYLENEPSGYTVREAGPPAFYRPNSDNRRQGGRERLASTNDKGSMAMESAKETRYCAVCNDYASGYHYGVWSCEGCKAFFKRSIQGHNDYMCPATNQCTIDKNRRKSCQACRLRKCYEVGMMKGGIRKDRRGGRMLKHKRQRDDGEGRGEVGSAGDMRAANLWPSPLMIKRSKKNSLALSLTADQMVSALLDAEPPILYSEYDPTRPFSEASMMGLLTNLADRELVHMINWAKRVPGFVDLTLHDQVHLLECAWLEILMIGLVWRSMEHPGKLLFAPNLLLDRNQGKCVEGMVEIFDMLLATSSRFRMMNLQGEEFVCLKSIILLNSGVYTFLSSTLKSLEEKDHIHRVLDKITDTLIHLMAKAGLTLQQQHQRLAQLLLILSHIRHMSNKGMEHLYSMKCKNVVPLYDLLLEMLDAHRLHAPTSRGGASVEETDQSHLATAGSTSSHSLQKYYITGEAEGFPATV
# How it was run: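 ER-alpha-UAS-bla GripTite HEK 293 cells in medium with 2% charcoal/dextran-treated FBS were preincubated 4 h at 37 C, dosed with compound (1:2 titration), stimulated with 0.5nM 17-beta-estradiol for 18 h, then read by CCF4 beta-lactamase fluorescence.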
# [20] = target: Peroxisome proliferator-activated receptor gamma (Homo sapiens) (UniProt P37231); assay: qHTS assay for small molecule agonists of peroxisome proliferator-activated receptor gamma signaling (AID 588536; active = well fitted curve in the direction sought with a large enough effect in the signal ratio, with a control signal flat, not every such curve was filed as active; the % refers to the signal ratio;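 note: 0% = DMSO basal wells and 100% = rosiglitazone at 2 µM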)
# How it was run: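 Test agents, titrated, stimulated HEK293 UAS-bla cells overnight (16 h, 37 C). Substrate CCF4 was then added for two hours at room temperature before fluorescence reading.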
SMILES,outcome [1],max response [2] [%],Potency [3],outcome [4],max response [5] [%],Potency [6],max response [7] [%],max response [8],activation [9],activation [10],max response [11],max response [12],max response [13],Potency [14],max response [15],Potency [16],Potency [17],Potency [18],Potency [19],Potency [20]
CC(C)CCCCCCOC(=O)c1ccccc1C(=O)OCCCCCCC(C)C,inactive,-6.95,inactive,inactive,-16.4,inactive,-8.76,-4.29% (inactive),0.433% (inactive),1.61% (inactive),-1.61% (inactive),0.428% (inactive),-8.54% (inactive),inactive,5.38% (inactive),,,,,
COP(=O)(OC)SCn1c(=O)oc2cc(Cl)cnc21,inactive,,,,,,,,13.8% (inactive),,,-47.9% (inactive),-26% (inactive),inactive,-7.83% (inactive),inactive,,,,
CC1=C(C(=O)Nc2ccccc2)SCCO1,inactive,,inactive,inactive,-2.97,inactive,-5.88,-6.74% (inactive),1.21% (inactive),,-3.16% (inactive),-4.21% (inactive),-15.4% (inactive),inactive,,,inactive,inactive,,
CC1(C)CC/C(=C\c2ccc(Cl)cc2)C1(O)Cn1cncn1 (configuration not stated),inactive,,inactive,inactive,6,inactive,5.05,-37.6% (inactive),-1.43% (inactive),7.02% (inactive),0.489% (inactive),-5.93% (inactive),-11.5% (inactive),inactive,12.5% (inactive),inactive,inactive,,,
Clc1ccc([C@@]2(Cn3cncn3)C[C@H](Br)CO2)c(Cl)c1,,,,,-2.9,14.1 µM (active),-6.47,-7.83% (inactive),0.484% (inactive),1.22% (inactive),0.534% (inactive),-1.58% (inactive),-14.4% (inactive),inactive,,inactive,,,inactive,inactive
CCOP(=O)(OCC)Oc1ccc2c(C)c(Cl)c(=O)oc2c1,inactive,36,inactive,,2.41,inactive,-10.4,-0.0168% (inactive),2.64% (inactive),0.485% (inactive),-3.26% (inactive),-2.45% (inactive),-8.63% (inactive),inactive,12.3% (inactive),inactive,,,,
CSC(=O)c1c(C(F)F)nc(C(F)(F)F)c(C(=O)SC)c1CC(C)C,inactive,97.5,inactive,inactive,,,-14.1,-15.4% (inactive),-0.469% (inactive),1.06% (inactive),6.5% (inactive),-2.65% (inactive),-16.9% (inactive),inactive,,inactive,inactive,inactive,inactive,inactive
